Assay results published in PubChem BioAssay.

target: Pro-neuregulin-1, membrane-bound isoform (Homo sapiens) (UniProt Q02297); experiment: small molecules binding neuregulin-1 protein – biochemical, small-molecule microarray, fluorescence 635/667, psychiatric disease protein project, primary screen (AID 1075); conditions: NRG1 binding, 635 nm fluorescence, higher = more signal;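 also: score combines 667 nm spot fluorescence with signal to noise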
Sequence (Q02297 whole entry, looked up, canonical isoform): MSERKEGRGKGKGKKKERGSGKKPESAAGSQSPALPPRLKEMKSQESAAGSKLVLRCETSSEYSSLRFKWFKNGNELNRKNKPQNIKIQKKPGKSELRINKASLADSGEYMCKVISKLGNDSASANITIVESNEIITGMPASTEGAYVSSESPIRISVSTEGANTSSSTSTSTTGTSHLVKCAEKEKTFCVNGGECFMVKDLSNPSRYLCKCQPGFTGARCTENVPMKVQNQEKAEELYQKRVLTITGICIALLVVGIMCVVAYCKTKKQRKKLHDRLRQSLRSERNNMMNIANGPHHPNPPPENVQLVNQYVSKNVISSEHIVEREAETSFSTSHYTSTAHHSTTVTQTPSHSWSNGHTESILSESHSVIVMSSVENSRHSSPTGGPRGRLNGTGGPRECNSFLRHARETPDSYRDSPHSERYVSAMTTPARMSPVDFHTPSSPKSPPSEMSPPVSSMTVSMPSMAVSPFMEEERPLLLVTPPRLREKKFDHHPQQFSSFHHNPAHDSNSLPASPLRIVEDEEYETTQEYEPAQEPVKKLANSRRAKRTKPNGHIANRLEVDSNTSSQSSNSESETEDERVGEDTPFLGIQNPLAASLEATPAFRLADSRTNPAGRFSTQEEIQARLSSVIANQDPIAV

SMILES | composite z-score
CCCC[C@H]1OB(O)C[C@H]2C1=C(C)C[C@H]1C(=O)N(Cc3ccccc3)C(=O)[C@H]12 | 0.421
CC1CC/C=C\[C@H]2OC34C=CCN(Cc5ccccc5)C(=O)[C@H]3N(CCCCCO)C(=O)[C@@H]4C2C(=O)O1 (stereo partly drawn) | -0.68
CN(C)CCCNC(=O)[C@@]1(Cc2ccccc2I)c2ccccc2C(=O)N(Cc2ccccc2C(F)(F)F)[C@H]1c1ccc(CO)cc1 | 1.74
COc1ccc([Si](C)(C)[C@@H]2[C@@H](CC(=O)N3CCC[C@H]3CO)O[C@]3(C(=O)N(C)c4c(Br)cc(C)cc43)[C@H]2C)cc1 | 0.776
COCC1=C2[C@@H](CCc3ccccc3)OB(O)C[C@@H]2[C@@H]2C(=O)N(Cc3ccccc3)C(=O)[C@@H]2C1 | 0.0327
COCCOC(=O)N1C(=O)[C@@]2(c3ccccc31)[C@H](C(=O)NC[C@H](O)c1ccccc1)[C@H]1C(=O)O[C@H](c3ccccc3)[C@H](c3ccccc3)N1[C@@H]2c1ccc(OCCO)cc1 | 0.977
C=CC[C@@H](OC(=O)Nc1ccc(OC)cc1)c1ccc(O)c2ccccc12 | 0.263
COCCOC(=O)N1C(=O)[C@@]2(c3cc(C#CCCO)ccc31)[C@H](c1ccccc1OCCO)N1[C@H](c3ccccc3)[C@H](c3ccccc3)OC(=O)[C@H]1[C@@H]2C(=O)N1CCN(c2ncccn2)CC1 | 1.66
CCC[C@@H]1C=C(C(=O)O)[C@H](c2ccc(C)cc2)N1S(=O)(=O)c1ccc(C)cc1 | 1.79
COc1ccc(C(O)C2C=CC3C(=O)N(c4ccccc4)C(=O)C3N2Nc2ccc([N+](=O)[O-])cc2)cc1OCc1ccccc1 (stereo not drawn) | 2.06
O=C/C=C/c1ccc2c(c1)OCO2 | -0.31
CN(C)C(=O)[C@@]1(CCC(=O)OC(C)(C)C)N=C(c2ccc(OCCCO)cc2)O[C@H]1c1ccccc1 | 1.92
C=C(C(=O)CC[C@H](OC(C)=O)c1ccc(OCCO)cc1)C(C)C | 0.0987
O=c1cccc(C=Cc2ccccc2)o1 | -0.458
C=CCC(OC(C)=O)[C@@H]1[C@@H](N(Cc2cccc3ccccc23)C(=O)c2cccc3ccccc23)c2cc(OCCCO)ccc2N1C(=O)c1ccc2ccccc2n1 (stereo partly drawn) | -0.0137
COc1ccc(CCNC(=O)[C@@]2(c3ccc([N+](=O)[O-])cc3)CC(=O)N(CC34CC5CC(CC(C5)C3)C4)[C@@H]2c2ccc(CO)cc2)cc1 | 1.22
COCCOC(=O)N1C(=O)[C@@]2(c3ccccc31)[C@H](C(=O)Nc1nc3ccccc3s1)[C@H]1C(=O)O[C@H](c3ccccc3)[C@H](c3ccccc3)N1[C@@H]2c1ccc(OCCO)cc1 | 0.897
CC(C)(C)OC(=O)CC[C@@]1(C(=O)NCCN2CCOCC2)N=C(c2ccc(OCCCO)cc2)O[C@@H]1c1ccccc1 | 1.75
C=CC(COC(C)=O)NS(=O)(=O)c1ccc(Br)cc1 (stereo not drawn) | 0.0456
[N-]=[N+]=Nc1ccccc1[C@H]1OC(c2ccc(OCCCO)cc2)=N[C@@]1(CCS(=O)(=O)c1ccccc1)C(=O)O | 0.826
CC(C)NC(=O)[C@@H]1c2ccccc2C(=O)N(Cc2ccccc2)[C@H]1c1ccc(CO)cc1 | 1.06
COCCOC(=O)N1C(=O)[C@@]2(c3cc(C#CCC(C(=O)OC)C(=O)OC)ccc31)[C@H](c1ccc(O)cc1)N1[C@H](c3ccccc3)[C@H](c3ccccc3)OC(=O)[C@H]1[C@@H]2C(N)=O | 0.328
CC(C)c1ccc(NN2C(C(O)c3cccc(O)c3)C=CC3C(=O)N(c4ccccc4)C(=O)C32)cc1 (stereo not drawn) | 1.97

test system: Neuregulin-1 EGF-like domain; experiment: small molecules binding NRG1 EGF domain – biochemical, small-molecule microarray, 635 nm fluorescence, primary screen (AID 1081); conditions: higher = more signal;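 also: binding of the protein to compounds printed on small-molecule microarray slides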

SMILES | composite z-score
O=C(OCCF)C1=CCC(c2cccc(Cl)c2)O1 (stereo not drawn) | 1.03
COC(=O)[C@@]1(Cc2ccc(OC)cc2)[C@H]2c3cc(C(=O)N4CCCC4)n(Cc4ccccn4)c3C[C@H]2CN1C(=O)c1ccccc1 | 1.4
CC(C)=CCCC(C)=CC(O)C1C=CC2C(=O)N(c3ccccc3)C(=O)C2N1Nc1ccccc1 (stereo not drawn) | 1.06
[N-]=[N+]=NCc1ccccc1[C@H]1OC(c2ccc(OCCCO)cc2)=N[C@@]1(CCS(=O)(=O)c1ccccc1)C(=O)N1CCOCC1 | 1.16
COC(=O)[C@@]1(Cc2ccccc2)[C@H]2c3cc(C(=O)N4CCCC4)n(Cc4ccc(C)o4)c3C[C@H]2CN1C(=O)c1ccccc1 | 0.476
CC(C)OC(=O)CC(=O)CC(O)c1ccc(C#N)cc1 (stereo not drawn) | 0.552
[N-]=[N+]=NCc1ccccc1C[C@]1(C(=O)O)N=C(c2ccc(OCCCO)cc2)O[C@H]1c1ccccc1 | 0.976
COC(=O)[C@@]1(Cc2ccc(OC)cc2)[C@H]2c3cc(C(=O)N(C)C)n(Cc4c(OC)[nH]cc(C)c4=O)c3C[C@H]2CN1C(=O)c1ccccc1 | 1.08
O=c1cccc(CCc2ccccc2)o1 | 1.16
CCCCCCCCCCC(O)C1C=CC2C(=O)N(Cc3ccccc3)C(=O)C2N1n1cnnc1 (stereo not drawn) | 0.843
COC(=O)C[C@@H]1C[C@H](C)[C@]2(O1)C(=O)N(Cc1ccccc1)c1ccc(NC(C)=O)cc12 | 0.443
C=CCOC(=O)[C@@H]1[C@H]2C(=O)O[C@H](c3ccccc3)[C@H](c3ccccc3)N2[C@H](c2ccc(OCCOC(=O)[C@@H]3C[C@@H]4C(=O)NCC(=O)N4[C@@H]3c3cccc(OCCO)c3)cc2)[C@@]12C(=O)Nc1ccc(I)cc12 | 1.35
CCCC[C@H]1OB(O)C[C@H]2C1=C(C)C[C@H]1C(=O)N(Cc3ccccc3)C(=O)[C@H]12 | 0.795
CC1CC/C=C\[C@H]2OC34C=CCN(Cc5ccccc5)C(=O)[C@H]3N(CCCCCO)C(=O)[C@@H]4C2C(=O)O1 (stereo partly drawn) | 1.5
CN(C)CCCNC(=O)[C@@]1(Cc2ccccc2I)c2ccccc2C(=O)N(Cc2ccccc2C(F)(F)F)[C@H]1c1ccc(CO)cc1 | 1.23
COc1ccc([Si](C)(C)[C@@H]2[C@@H](CC(=O)N3CCC[C@H]3CO)O[C@]3(C(=O)N(C)c4c(Br)cc(C)cc43)[C@H]2C)cc1 | 0.9
COCC1=C2[C@@H](CCc3ccccc3)OB(O)C[C@@H]2[C@@H]2C(=O)N(Cc3ccccc3)C(=O)[C@@H]2C1 | -0.0593
COCCOC(=O)N1C(=O)[C@@]2(c3ccccc31)[C@H](C(=O)NC[C@H](O)c1ccccc1)[C@H]1C(=O)O[C@H](c3ccccc3)[C@H](c3ccccc3)N1[C@@H]2c1ccc(OCCO)cc1 | 1.08

SMILES | composite z-score
C=CC[C@@H](OC(=O)Nc1ccc(OC)cc1)c1ccc(O)c2ccccc12 | 1.08
COCCOC(=O)N1C(=O)[C@@]2(c3cc(C#CCCO)ccc31)[C@H](c1ccccc1OCCO)N1[C@H](c3ccccc3)[C@H](c3ccccc3)OC(=O)[C@H]1[C@@H]2C(=O)N1CCN(c2ncccn2)CC1 | 1.26
CCC[C@@H]1C=C(C(=O)O)[C@H](c2ccc(C)cc2)N1S(=O)(=O)c1ccc(C)cc1 | 1.26
COc1ccc(C(O)C2C=CC3C(=O)N(c4ccccc4)C(=O)C3N2Nc2ccc([N+](=O)[O-])cc2)cc1OCc1ccccc1 (stereo not drawn) | 1.26
O=C/C=C/c1ccc2c(c1)OCO2 | 0.0106
CN(C)C(=O)[C@@]1(CCC(=O)OC(C)(C)C)N=C(c2ccc(OCCCO)cc2)O[C@H]1c1ccccc1 | 1.33
C=C(C(=O)CC[C@H](OC(C)=O)c1ccc(OCCO)cc1)C(C)C | -0.108
O=c1cccc(C=Cc2ccccc2)o1 | -0.0882
C=CCC(OC(C)=O)[C@@H]1[C@@H](N(Cc2cccc3ccccc23)C(=O)c2cccc3ccccc23)c2cc(OCCCO)ccc2N1C(=O)c1ccc2ccccc2n1 (stereo partly drawn) | -0.444
COc1ccc(CCNC(=O)[C@@]2(c3ccc([N+](=O)[O-])cc3)CC(=O)N(CC34CC5CC(CC(C5)C3)C4)[C@@H]2c2ccc(CO)cc2)cc1 | 1.15
COCCOC(=O)N1C(=O)[C@@]2(c3ccccc31)[C@H](C(=O)Nc1nc3ccccc3s1)[C@H]1C(=O)O[C@H](c3ccccc3)[C@H](c3ccccc3)N1[C@@H]2c1ccc(OCCO)cc1 | 1.18
CC(C)(C)OC(=O)CC[C@@]1(C(=O)NCCN2CCOCC2)N=C(c2ccc(OCCCO)cc2)O[C@@H]1c1ccccc1 | 1.2
C=CC(COC(C)=O)NS(=O)(=O)c1ccc(Br)cc1 (stereo not drawn) | 0.583
[N-]=[N+]=Nc1ccccc1[C@H]1OC(c2ccc(OCCCO)cc2)=N[C@@]1(CCS(=O)(=O)c1ccccc1)C(=O)O | 0.67
CC(C)NC(=O)[C@@H]1c2ccccc2C(=O)N(Cc2ccccc2)[C@H]1c1ccc(CO)cc1 | 1.36
COCCOC(=O)N1C(=O)[C@@]2(c3cc(C#CCC(C(=O)OC)C(=O)OC)ccc31)[C@H](c1ccc(O)cc1)N1[C@H](c3ccccc3)[C@H](c3ccccc3)OC(=O)[C@H]1[C@@H]2C(N)=O | 1.32
CC(C)c1ccc(NN2C(C(O)c3cccc(O)c3)C=CC3C(=O)N(c4ccccc4)C(=O)C32)cc1 (stereo not drawn) | 1.3
